Results as given in PubChem BioAssay.
Inconclusive results are not listed. Activity calls are given as the source filed them.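 The calls were made as follows, unless noted: active = RAM network inhibition above 8.4% in each of two replicates, 3 SD over the compound average; inconclusive = above 8.4% inhibition in only one replicate; inactive = 8.4% inhibition or less in each replicate.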

Columns and labels:
[1] = molecular target: Pantothenate synthetase (Mycobacterium tuberculosis (strain ATCC 25618 / H37Rv)) (UniProt P9WIL5); assay: Recombinant Mtb pantothenate synthetase (PanC) inhibitors, coupled enzyme, confirmatory (AID 375; call rule not given here;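 also: 0% = full reaction with vehicle and 100% = no enzyme background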); conditions: coupled enzyme assay; at 10 µM, stronger effect = higher value
[2] = reducers of endogenous Her2 protein level, primary screen, SKBR3 breast tumor cells, AlphaScreen, ATP viability (AID 461;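 active = Her2 level under about 52% in both replicate screens, with viability over 70% of control, limit read from the data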;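 as to Her2 level: lower value means less Her2 protein in the cells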;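 as to viability: percent of carrier control wells set as 100% viability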); conditions: 18-24 h, measured here: SKBR3 viability, ATP luminescence, at 10 µM
[3] = molecular target: Receptor tyrosine-protein kinase erbB-2 (Homo sapiens) (UniProt P04626); assay: as above; conditions: 18-24 h, at 10 µM, stronger effect = lower value
[4] = SK-BR-3 cell growth inhibitors, pilot screen, 24 h, human (AID 572;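 active = viability at or below 10% of carrier control in both of two separate runs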;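 also: compound exposure lasted between 18 and 24 h rather than exactly 24 h; 100% = carrier-treated control wells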); conditions: SK-BR-3 viability, CellTiter-Glo luminescence, at 10 µM, stronger effect = lower value
[5] = HUVEC growth inhibition – cell-based, human, primary screen (AID 575;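 active = viability at or below 30% in both replicate assays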;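 also: 100% = median of untreated cell wells with 0.1% DMSO on each plate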); conditions: HUVEC proliferation, CellTiter-Glo luminescence, 72 h; at 10 µM; stronger effect = lower value
[6] = reversal of MRP1-mediated doxorubicin resistance, pilot screen, H69AR cells, doxorubicin co-treatment (AID 601;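 active = viability loss from added drug above about 55%, and viability with drug at most 40%, in both replicates, limit read from the data, passing the limit was not always enough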); conditions: CellTiter-Glo, 72 h, at 10 µM; for differential viability (reversal): stronger effect = higher value
[7] = 384-well plate pilot, post-Golgi transport modulator project, inhibition of yeast transport mutant growth (AID 636; in the data active = inhibition above about 31%); conditions: absorbance 615 nm, about 18 h, stronger effect = higher value
[8] = growth suppression of yeast trafficking mutant, preliminary HTS, modulators of trafficking downstream of Golgi apparatus project, 1536-format plate, OD 615 nm (AID 637; in the data active = inhibition above about 30%); conditions: yeast transport mutant growth, absorbance 615 nm, 18 h; stronger effect = higher value
[9] = OD615 S. cerevisiae growth inhibition, permissive medium, pilot counter-assay, permissive growth control for S. cerevisiae lifespan shortening project (AID 705;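 active = growth inhibition above 25% in both replicates, a cutoff set 3 SD above the mean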); conditions: OD615, 24 h, at 10 µM, stronger effect = higher value
[10] = Restrictive medium S. cerevisiae growth inhibition, OD615, pilot screen of yeast lifespan reduction project, restrictive growth control (AID 706;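 active = growth inhibition above a set limit, 3 SD over mean compound inhibition, in both replicates, cut at about 43% in these data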;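 also: modified DeaD lifespan yeast strain shifted to restrictive glucose medium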); conditions: OD615, 48 h, at 10 µM, stronger effect = higher value
[11] = viability gain of MRP-1-high H69AR cells under doxorubicin, pilot screen, MRP-1 activator project, CellTiter-Glo, duplicate (AID 807;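 active = viability increase at or above a cutoff of the median across tested compounds plus 3 SD, cut at about 8.5% in these data, passing the limit was not always enough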;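 also: compound pretreatment 18-22 h then 72 h combined with doxorubicin; 0% = doxorubicin alone and 100% = vehicle without doxorubicin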); conditions: H69AR viability with doxorubicin, CellTiter-Glo luminescence; at 10 µM; stronger effect = higher value
[12] = growth suppression of beta-catenin knockout HCT116, pilot screen, human colon tumor cells (AID 823;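 active = cell viability at or below a set limit in both duplicate runs, the limit being the all-compound median minus 4 SD, cut at about 23% in these data, passing the limit was not always enough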;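 also: 0% = wells killed by 20 µM Hyamine and 100% = untreated DMSO cell wells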); conditions: CellTiter-Glo, 60 h, at 10 µM, stronger effect = lower value
[13] = inhibitors of the yeast RAM network, pilot screen, dse1pr::URA3 reporter, 5-FOA selection (AID 869;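 active = inhibition over a set limit, the all-compound mean plus 3 SD, in both replicate runs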;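 also: 0% = DMSO wells with no growth and 100% = 10 µM 1-NA-PP1 with full growth; RAM network block rescues cells from 5-FOA so hits raise OD615 growth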); conditions: S. cerevisiae dse1pr::URA3 5-FOA growth, OD615, 2 d, at 10 µM, stronger effect = higher value
[14] = RAM signaling pathway blockade in yeast – S. cerevisiae, Pdr1DBD-CYC8 efflux-inhibited sensitized strain, primary screen (AID 1298);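 also: 0% = DMSO untreated cells without growth and 100% = 10 µM 1-NA-PP1 full growth; higher means more yeast growth rescued from 5-FOA killing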; conditions: S. cerevisiae cbk1-as DSE1-URA3 strain, 5-FOA growth OD615, 2 d; at 50 µM; stronger effect = higher value
[15] = growth suppression of PTEN-deleted HCT116, pilot screen, cell-based, HCT116 clonal line, CellTiter-Glo (AID 824;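 active = viability at or below 27.92% in each of two runs, the all-compound median minus 4 SD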;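 also: 0% = 20 µM Hyamine control and 100% = vehicle cell control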); conditions: 60 h, at 10 µM, stronger effect = lower value
[16] = growth inhibitors of H69AR lung tumor, primary screen, human, duplicate replicates (AID 580;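 active = viability at or under a set limit in both replicates, limit being median viability minus 3 SD, cut at about 48% in these data, passing the limit was not always enough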;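 also: 100% = mean luminescence of untreated wells and 0% = no signal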); conditions: H69AR lung tumor cells viability, ATP luminescence, 72 h; at 10 µM; stronger effect = lower value
[17] = H69AR cells + 2 uM doxorubicin, measured here: viability with 2 uM doxorubicin, stronger effect = lower value
[18] = H69AR cells, compound alone cytotoxicity

Receptor tyrosine-protein kinase erbB-2 (Homo sapiens), sequence (P04626 whole entry, looked up): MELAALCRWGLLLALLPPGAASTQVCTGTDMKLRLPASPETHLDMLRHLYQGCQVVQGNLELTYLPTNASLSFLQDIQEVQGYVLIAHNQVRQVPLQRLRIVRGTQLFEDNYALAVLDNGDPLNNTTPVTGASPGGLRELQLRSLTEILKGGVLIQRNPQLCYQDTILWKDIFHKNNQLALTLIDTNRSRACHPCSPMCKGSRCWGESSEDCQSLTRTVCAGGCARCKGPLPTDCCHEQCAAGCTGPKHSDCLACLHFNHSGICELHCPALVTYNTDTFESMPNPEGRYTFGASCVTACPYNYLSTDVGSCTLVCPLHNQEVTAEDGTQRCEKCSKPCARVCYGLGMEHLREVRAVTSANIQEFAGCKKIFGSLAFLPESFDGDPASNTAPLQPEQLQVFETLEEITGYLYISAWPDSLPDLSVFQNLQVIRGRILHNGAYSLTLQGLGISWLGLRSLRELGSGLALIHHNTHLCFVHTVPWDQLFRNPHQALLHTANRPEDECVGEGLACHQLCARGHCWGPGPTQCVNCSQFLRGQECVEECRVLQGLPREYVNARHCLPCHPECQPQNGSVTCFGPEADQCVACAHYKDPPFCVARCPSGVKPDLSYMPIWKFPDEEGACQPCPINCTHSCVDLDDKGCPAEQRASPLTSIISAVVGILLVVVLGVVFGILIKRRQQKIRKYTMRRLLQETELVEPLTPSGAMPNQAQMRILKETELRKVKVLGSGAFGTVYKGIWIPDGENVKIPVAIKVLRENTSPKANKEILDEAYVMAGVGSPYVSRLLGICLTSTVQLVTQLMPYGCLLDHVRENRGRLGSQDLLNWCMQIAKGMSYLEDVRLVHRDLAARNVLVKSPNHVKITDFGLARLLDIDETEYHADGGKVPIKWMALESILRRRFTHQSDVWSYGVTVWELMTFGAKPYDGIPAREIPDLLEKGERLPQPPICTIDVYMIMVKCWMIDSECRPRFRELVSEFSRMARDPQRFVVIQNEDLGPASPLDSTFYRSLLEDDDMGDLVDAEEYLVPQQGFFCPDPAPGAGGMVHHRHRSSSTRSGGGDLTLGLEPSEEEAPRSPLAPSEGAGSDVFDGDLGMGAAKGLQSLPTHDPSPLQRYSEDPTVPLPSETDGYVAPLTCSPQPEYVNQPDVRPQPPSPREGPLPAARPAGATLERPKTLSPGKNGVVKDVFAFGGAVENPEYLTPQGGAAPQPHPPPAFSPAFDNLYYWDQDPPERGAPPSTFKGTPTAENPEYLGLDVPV
Pantothenate synthetase (Mycobacterium tuberculosis (strain ATCC 25618 / H37Rv)), sequence (P9WIL5 whole entry, looked up): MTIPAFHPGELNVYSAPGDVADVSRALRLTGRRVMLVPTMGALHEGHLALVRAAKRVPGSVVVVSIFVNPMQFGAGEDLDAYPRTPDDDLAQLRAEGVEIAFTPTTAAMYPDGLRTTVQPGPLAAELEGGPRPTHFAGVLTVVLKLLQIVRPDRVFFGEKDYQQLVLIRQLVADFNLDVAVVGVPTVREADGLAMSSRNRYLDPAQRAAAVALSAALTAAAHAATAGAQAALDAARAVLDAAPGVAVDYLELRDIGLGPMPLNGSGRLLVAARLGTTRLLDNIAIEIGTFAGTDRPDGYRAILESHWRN

Row | Compound | inhibition [1] | viability [2] | Her2 level [3] | viability [4] | viability [5] | differential viability (reversal) ([6]; H69AR cells + 2 uM doxorubicin) | viability [6, 17] | viability [6, 18] | inhibition [7] | inhibition [8] | growth inhibition [9] | growth inhibition [10] | viability increase [11] | viability [12] | inhibition [13] | RAM network inhibition [14] | viability [15] | viability [16]
1 | CCOc1ccc(C2SCC(=O)Nc3c2c(=O)[nH]n3C2CCCCCC2)cc1 (stereo not drawn) | 0% (inactive) | 110% | 108% (inactive) | 110% (inactive) | 63.8% (inactive) | 1.13% (inactive) | 57.2% | 58.3% | -5.2% (inactive) | -7.62% (inactive) | -17.8% (inactive) | -3.29% (inactive) | -7.49% (inactive) | 97.7% (inactive) | 2.26% (inactive) | 4% (inactive) |  | 
2 | CC12CN3CC(C)(CN(C1)C3c1cccnc1)C2=O (stereo not drawn) |  |  |  |  |  |  |  |  |  |  | -9.24% (inactive) | 7.5% (inactive) | -0.3% (inactive) | 103% (inactive) | 1.14% (inactive) | 9% (inactive) | 100% (inactive) | 
3 | CCCCCCOc1ccc(CN2CCN(C)CC2)cc1 | 0% (inactive) | 83.5% | 87% (inactive) | 83.5% (inactive) | 61.5% (inactive) | 6.76% (inactive) | 70.5% | 77.2% | -5.06% (inactive) | 3.44% (inactive) | -13.5% (inactive) | -20.8% (inactive) | -5.38% (inactive) | 47.7% (inactive) | -0.45% (inactive) | 0.09% (inactive) | 49% (inactive) | 77.2% (inactive)
4 | Cc1cccc(N2CCc3c2nc2ccccc2c3N)c1 | 0% (inactive) | 84.5% | 86% (inactive) | 84.5% (inactive) |  | -14.1% (inactive) | 63.9% | 49.8% | -2.53% (inactive) | 7.67% (inactive) | -1.63% (inactive) | -0.635% (inactive) | -6.21% (inactive) | 36.4% (inactive) | 3.02% (inactive) | 4.96% (inactive) | 44.5% (inactive) | 
5 | O=P(OCC(F)(F)C(F)F)(N1CCCCC1)N1CCCCC1 | 3% (inactive) | 104% | 108% (inactive) | 104% (inactive) | 106% (inactive) | 17.1% (inactive) | 99.9% | 117% | 2.67% (inactive) | -7.9% (inactive) | -8.86% (inactive) | -5.09% (inactive) | -0.61% (inactive) | 89% (inactive) | 0.595% (inactive) | 3.2% (inactive) | 95.5% (inactive) | 117% (inactive)
6 | COC(=NC1CCCC1)C(O)c1c[nH]c2ccccc12 (stereo not drawn) | 0% (inactive) | 101% | 103% (inactive) | 101% (inactive) | 102% (inactive) | 1.98% (inactive) | 106% | 108% | -0.82% (inactive) | -4.44% (inactive) | -12.2% (inactive) | -12.5% (inactive) | -4.16% (inactive) |  | 0.825% (inactive) | 0.62% (inactive) | 81.2% (inactive) | 108% (inactive)
7 | CC1(C)Cc2c(sc3c2C(=O)NC(c2cccnc2)N3)CO1 (stereo not drawn) | 7% (inactive) | 113% | 83.5% (inactive) | 113% (inactive) | 102% (inactive) | 12.8% (inactive) | 85.7% | 98.5% | -3.47% (inactive) | 1.48% (inactive) | -16.3% (inactive) | 11.8% (inactive) | -2.97% (inactive) | 107% (inactive) | 1.58% (inactive) | 5.15% (inactive) |  | 98.5% (inactive)
8 | CCCCn1c(C)c(C(=O)OCC)c2c(CN3CCOCC3)c(O)ccc21 | 2% (inactive) | 110% | 92.5% (inactive) | 110% (inactive) | 58.5% (inactive) | -6.07% (inactive) | 79.4% | 73.3% | -4.34% (inactive) | 4.33% (inactive) | -15.6% (inactive) | -9.74% (inactive) | -6.39% (inactive) | 68.3% (inactive) | -0.155% (inactive) | 2.5% (inactive) | 72.6% (inactive) | 73.3% (inactive)
9 | CP(C)(=O)CCC(=O)O | 0% (inactive) | 101% | 105% (inactive) | 101% (inactive) | 81.4% (inactive) | 18.2% (inactive) | 82.1% | 100% | -4.94% (inactive) | 3.44% (inactive) | -18% (inactive) | -19.2% (inactive) | 0.16% (inactive) | 101% (inactive) | 0.42% (inactive) | 2.22% (inactive) | 98.1% (inactive) | 100% (inactive)
10 | CN1C(=O)C(Cc2cccc3ccccc23)C(=O)N(C)C1=O | 6% (inactive) | 73.5% | 94% (inactive) | 73.5% (inactive) | 95.4% (inactive) | -7.14% (inactive) | 92.4% | 85.2% | -5.81% (inactive) | 0.98% (inactive) | -20.9% (inactive) | -4.64% (inactive) | -2.39% (inactive) | 92.5% (inactive) | 0.305% (inactive) | 1.47% (inactive) | 89.7% (inactive) | 85.2% (inactive)
